A selection: hits, their analogues and other compounds. The true share with any hit is near 1.6%.
KCNQ2 pot = KCNQ2 (rat) channel potentiation; O88943; CHO-K1 KCNQ2, FluxOR thallium flux fluorescence; active compounds read high; B-score at 10 µM; 0.54% of 310,000 active;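 active means fluorescence ratio B-score at least 3 SD of library B-scores, with initial fluorescence B-score within 3 of them, cut at about 5.3 in these data; same plate scores as AID 2156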;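 further: B-score of peak minus minimum over baseline fluorescence ratio after K+ and Tl+ stimulus; positive B-score means potentiation of KCNQ2 with more thallium influx and brighter signal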
Target sequence (O88943 whole entry, looked up): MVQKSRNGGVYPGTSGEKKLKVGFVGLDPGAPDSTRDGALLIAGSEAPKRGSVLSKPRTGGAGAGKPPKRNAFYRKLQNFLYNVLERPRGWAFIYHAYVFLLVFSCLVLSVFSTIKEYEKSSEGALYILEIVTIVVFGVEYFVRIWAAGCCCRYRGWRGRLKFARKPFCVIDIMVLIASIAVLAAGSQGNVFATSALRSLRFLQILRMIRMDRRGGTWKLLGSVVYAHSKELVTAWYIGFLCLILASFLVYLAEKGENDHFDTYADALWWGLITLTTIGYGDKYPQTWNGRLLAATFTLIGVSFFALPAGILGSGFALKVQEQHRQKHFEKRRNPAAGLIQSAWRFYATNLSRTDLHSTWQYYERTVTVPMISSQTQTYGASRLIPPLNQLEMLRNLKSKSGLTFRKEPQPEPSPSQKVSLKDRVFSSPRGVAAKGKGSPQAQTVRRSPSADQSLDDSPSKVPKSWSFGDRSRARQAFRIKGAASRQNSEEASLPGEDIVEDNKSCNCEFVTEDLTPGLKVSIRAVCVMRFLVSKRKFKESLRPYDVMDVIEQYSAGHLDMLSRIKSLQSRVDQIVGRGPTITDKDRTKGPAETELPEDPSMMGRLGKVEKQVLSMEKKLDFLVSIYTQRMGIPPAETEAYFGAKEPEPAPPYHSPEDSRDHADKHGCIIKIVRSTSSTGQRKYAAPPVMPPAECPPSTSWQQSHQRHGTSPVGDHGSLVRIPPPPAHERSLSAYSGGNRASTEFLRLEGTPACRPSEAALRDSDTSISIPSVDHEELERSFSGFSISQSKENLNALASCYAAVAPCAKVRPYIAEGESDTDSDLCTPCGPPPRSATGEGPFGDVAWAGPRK
KCNQ2 block = KCNQ2 (rat) channel inhibition. O88943. 1.1% of 310,000 active. B-score at 10 µM. CHO-K1 KCNQ2, FluxOR thallium flux, 20 min; active compounds read low. AID 2156;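 active means fluorescence ratio B-score at most minus 3 library SDs, with starting brightness B-score within 2 library SDs, cut at about -5.5 in these data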
Large screens that a line does not name were inactive.

CO/N=C(\Cn1ncc(NC2CCCCC2)c(Br)c1=O)c1ccc(Cl)cc1	KCNQ2 block -6.15
Cc1ccc(C)n1-c1sc2c(c1C#N)CCC(C)C2 (configuration not stated)	KCNQ2 block -7.8
COc1cccc(/C=N/NC(=O)c2c(C)nc3ccc(Cl)cn23)c1O	none
CSCCC(=O)NC1CCCN(CCc2ccccc2)C1 (configuration not stated)	none (no result: KCNQ2 pot)
Cc1ccc(S(=O)(=O)N2CCN(CC(=O)NC3CCCc4ccccc43)CC2)cc1C (configuration not stated)	KCNQ2 block -7
O=C(NC(=S)Nc1cccnc1)c1cc2ccccc2o1	KCNQ2 pot 8.1
O=C(Nc1ccncc1)C1CCN(S(=O)(=O)c2ccccc2C(F)(F)F)CC1	none
COCCCNC(=O)C1CCCN(S(C)(=O)=O)C1 (configuration not stated)	none
O=C(NC(=S)NNS(=O)(=O)c1ccc(Cl)cc1)c1cccnc1	none (no result: KCNQ2 pot)
Cc1nnc(SCC(=O)Nc2ccc([N+](=O)[O-])cc2)n1C	none
Cc1cc(C)cc(NC(=O)C2(c3ccccc3)CC2(Cl)Cl)c1 (configuration not stated)	KCNQ2 block -6.3
CC(c1ccccc1)N(CCC(c1ccccc1)C1CCOC(C)(C)C1)C(=O)c1ccco1 (configuration not stated)	none (no result: KCNQ2 pot)
c1ccc(-c2nc3ccccc3[nH]2)cc1	none
COc1cc(NC(=O)c2cc(-c3ccccc3)on2)cc(OC)c1OC	none (no result: KCNQ2 pot)
COc1cc2c(cc1OC)C1(C)N(CC2)C(C(C)=O)=NN1c1ccc(Cl)cc1 (configuration not stated)	none (no result: KCNQ2 pot)
CN(C)c1ccc(-c2nc3cnccn3c2Nc2ccc3c(c2)OCCO3)cc1	KCNQ2 block -6.39
COc1ccc(NC(=O)CSc2nnc(-c3ccoc3C)n2CCc2ccccc2)cc1	none (no result: KCNQ2 pot)
COc1cccc(N2CCN(S(=O)(=O)c3ccc4c(c3)N(C(C)=O)CCO4)CC2)c1	none
C/C(=N\Nc1cccc(Cl)c1)C1(C)N(O)C(C)(C)C(c2ccco2)=[N+]1[O-] (configuration not stated)	KCNQ2 block -6.36
CCOC(=O)c1c(-c2ccc(OC)cc2)csc1NC(=O)CSc1ccccc1	none (no result: KCNQ2 pot)
Cc1ccc(-n2c(SCC(=O)NC3CCS(=O)(=O)C3)nc3ccccc3c2=O)cc1C (configuration not stated)	none (no result: KCNQ2 pot)
COCCCNCCCCOc1ccc(OCc2ccccc2)cc1	none
O=C1CN(C(=O)COC(=O)c2cc(S(=O)(=O)N3CCOCC3)ccc2Cl)c2ccccc2N1	none
CCOC(=O)c1ccccc1NC(=O)N1CCn2c(C)ccc2C1CC (configuration not stated)	KCNQ2 block -6.2
CCCC1c2ccc(C)n2CCN1C(=O)Nc1ccccc1Cl (configuration not stated)	KCNQ2 block -7.2
COC(=O)C/C(C)=N/Nc1ccc(S(=O)(=O)N2CCCC2)cc1[N+](=O)[O-]	none (no result: KCNQ2 pot)
O=C(CNc1ccc(Br)cc1)c1ccc(Br)s1	none (no result: KCNQ2 pot)
C=CCc1cccc(/C=N/NC(=O)CNc2cccc3ccccc23)c1O	none
Cc1ccc(C)n1-n1cnc2sc3c(c2c1=O)CCCCC3	KCNQ2 block -7.5
COc1ccc(CC(=O)Nc2ccc3c(c2)CCC3)cc1	none
COc1ccc(-c2csc3ncnc(N4CCN(c5cccc(Cl)c5)CC4)c23)cc1	KCNQ2 block -6.07
Cc1cc(C(=O)OC(C(=O)Nc2ccc(C)c(Cl)c2)c2ccccc2)c(C)o1 (configuration not stated)	KCNQ2 block -5.77
Cc1cccc(NCc2cccc3ccccc23)n1	KCNQ2 block -5.9
CCC(C)c1ccccc1N1CC(C(=O)Nc2cccc(S(=O)(=O)N3CCOCC3)c2)CC1=O (configuration not stated)	none (no result: KCNQ2 pot)
CCCNC(=O)C1(CC2CC(c3ccccc3)=NO2)CCN(C(=O)Cc2ccc(F)cc2)CC1 (configuration not stated)	none
C/C(=N\NS(=O)(=O)c1ccccc1)c1ccc2c(c1)OCCO2	none
CSCCC(NC(=O)c1ccccc1Br)C(=O)NCC1CCCCC1 (configuration not stated)	none (no result: KCNQ2 pot)
COc1ccccc1CNC(=O)COC(=O)c1n[nH]c2ccccc12	KCNQ2 block -5.9
COc1ccc(-c2nc(CS(=O)(=O)CC(=O)NCc3cccc(OC)c3OC)c(C)o2)cc1	none (no result: KCNQ2 pot)
COc1ccc(C(=O)NC(=S)Nc2ccc(CN3CCOCC3)cc2)cc1OC	none (no result: KCNQ2 pot)
C/C=C/c1ccc(OCCCCOc2ccccc2C(C)=O)c(OC)c1	KCNQ2 block -7.5
O=C(COc1ccccc1Cl)Nc1ccc2oc(=O)ccc2c1	none (no result: KCNQ2 pot)
Cc1cccc(NC(=O)N2CCCC(CNC(=O)c3ccccc3Cl)C2)c1C (configuration not stated)	KCNQ2 block -8.2
COc1ccc(CCNC(=O)CSc2nnc(-c3ccccc3)c3ccccc23)cc1OC	none (no result: KCNQ2 pot)
Cc1ccc(S(=O)(=O)Nc2ccc(NC(=O)c3cccnc3)cc2)cc1	none (no result: KCNQ2 pot)
COc1cc(OC)c(NC(=O)c2ccc3c(SCC(=O)O)c4c(nc3c2)CCCC4)cc1Cl	none
CCN1C(=O)[C@H]2[C@@H](c3ccc(OC)cc3)N3C(=O)CN(CCOC)C(=O)[C@@]3(C)[C@H]2C1=O	none
CC(C)N(C(=O)CSc1nc2ccccc2n1Cc1ccc(F)cc1)C(C)C	KCNQ2 block -7.86
CCN(CC(=O)NCc1cccs1)C(=O)c1cccc(S(=O)(=O)NC)c1	none (no result: KCNQ2 pot)
O=C(Nc1ccccc1)c1c2c(nc3ccccc13)CCCC2	KCNQ2 block -8.2
CCCN1CCC2(CC1)NC(C(=O)O)Cc1c2[nH]c2ccccc12 (configuration not stated)	none (no result: KCNQ2 pot)
COc1cccc(OCc2nnc(SCC(=O)NCc3ccco3)n2CCc2ccccc2)c1	KCNQ2 block -6.82
COc1ccc(S(=O)(=O)N2CCC(C(=O)NCc3cccnc3)CC2)cc1Cl	none (no result: KCNQ2 pot)
COc1cccc(-n2c(CN3CCN(c4cccc(C)c4)C(C)C3)nc3ccc([N+](=O)[O-])cc3c2=O)c1 (configuration not stated)	KCNQ2 block -5.8
CCCOc1ccc(-c2nc(SCc3ccccc3)[nH]c(=O)c2C#N)cc1OC	none (no result: KCNQ2 pot)
CSc1nc(Cc2ccccc2)nc2ccccc12	none (no result: KCNQ2 pot)
c1ccc(-c2nc(NCCCN3CCOCC3)c3ccccc3n2)cc1	none
Cc1n[nH]c(=O)c2c(NC(=O)CSc3nc4ccccc4c(=O)n3CCCO)oc(C)c12	none (no result: KCNQ2 pot)
CCCc1ccc(OCc2ccc(C(=O)N3CCN(c4ccccn4)CC3)o2)c(OC)c1	KCNQ2 block -5.91
O=C(CN(C(=O)CCC(=O)Nc1nccs1)c1ccc(F)cc1)NCc1ccccc1	none
C=CCc1cccc(/C=N/NC(=O)CNc2ccccc2OC)c1O	KCNQ2 pot 6.2
CCC(C)NC(=O)Cn1nc(Cc2ccncc2)c2ccccc2c1=O (configuration not stated)	none (no result: KCNQ2 pot)
O=C(NCCC(=O)N(CCc1ccccc1)Cc1ccccc1)c1ccc([N+](=O)[O-])cc1	none (no result: KCNQ2 pot)
O=C(Nc1ccccc1)[C@@H]1CC=C[C@@H]2CCN(C3CCCCC3)C(=O)[C@@H]21	none (no result: KCNQ2 pot)
CC(C)(C)NS(=O)(=O)c1ccc(NC(=O)C2CC(=O)N(CCc3ccc(F)cc3)C2)cc1 (configuration not stated)	none (no result: KCNQ2 pot)
CCN(CC(=O)NCc1cccs1)C(=O)c1ccc(-c2cccc(C(F)(F)F)c2)o1	KCNQ2 block -7.64
O=C(CN1C(=O)c2ccccc2C1=O)Oc1ccc(F)cc1	none (no result: KCNQ2 pot)
CCc1ccc(-c2cc(C(=O)NCc3ccccn3)c3ccccc3n2)cc1	none (no result: KCNQ2 pot)
CCOC(=O)N1CCN(S(=O)(=O)c2ccc(F)c(C(=O)Nc3cccc(Cl)c3C)c2)CC1	none
Cc1ccccc1CC(=O)NC1CCCc2ccccc21 (configuration not stated)	none (no result: KCNQ2 pot)
O=C1C2=C(CCCC2)C(=O)N1c1cccc(OCCBr)c1	KCNQ2 pot 7.8

Compound activity deposited in PubChem by Johns Hopkins Ion Channel Center.
